# Results published in the supplement of paper PMC8728848.
# About 410 targets per protein were measured; listed, in parts, are those with the strongest signals and a random draw of the rest.
# B1: Wzz (Escherichia coli) (protein)
# chain: MRTWKFPSVRVMMRVENNNVSGQNHDPEQIDLIDLLVQLWRGKMTIIISVIVAIVLAIGYLAVAKEKWTSTAIITQPDVGQIAGYNNAMNVIYGQAAPKVSDLQETLIGRFSSAFSALAETLDNQEEPEKLTIEPSVKNQQLPLTVSYVGQTAEGAQMKLAQYIQQVDDKVNQELEKDLKDNIALGRKNLQDSLRTQEVVAQEQKDLRIRQIQEALQYANQAQVTKPQIQQTGEDITQDTLFLLGSEALESMIKHEATRPLVFSSNYYQTRQNLLDIDNLDVDKLDIHAYLYVMKPTLPIRRDSPKKAITLILAVLLGGMVGAGIVLGRNALRNYNAK
# B2: AFL6 (Aspergillus fumigatus), Q4WKJ1 (protein)
# chain: MSFHLTAEDIRIEDGHRLVARLRNADGDLQDASIDLNTCLGNDNGHFQWDGVDFSHSAQDVHFAIEGGGQVPVLRAQLANQDGEFQDADVNLSERIENINGEFVFH
# Experiments:
# Experiment in all cases: glycan array binding signal (z-score within array); higher = stronger binding
# Conditions in all cases: glycan notation: IUPAC condensed, linker removed
# [1] = biological target: GlcNAc(b1-3)Gal(b1-4)GlcNAc(b1-3)Gal(b1-4)GlcNAc(b1-3)GalNAc
# Method in brief: (§1)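 Glycan array data were curated from 3228 arrays in the Consortium for Functional Glycomics database and kept only where the protein sequence was available. Glycan names were converted to IUPAC-condensed notation, and columns mapping to the same glycan were averaged. The binding signal is a within-array Z-score, averaged across arrays of the same protein sequence at different concentrations or buffers and across linkers. Negative Z-scores can be read as non-binding.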
# [2] = biological target: GlcNAc(b1-3)Gal(b1-4)GlcNAc(b1-6)[GlcNAc(b1-3)Gal(b1-3)]GalNAc
# Method in brief: as §1
# [3] = biological target: GlcNAc6S(b1-3)Gal(b1-4)GlcNAc
# Method in brief: as §1
# Man(a1-2)Man(a1-3)Man = biological target: Man(a1-2)Man(a1-3)Man
# Method in brief: as §1
# [4] = biological target: Neu5Ac(a2-3)Gal(b1-4)GlcNAc(b1-2)Man
# Method in brief: as §1
# [5] = biological target: Neu5Ac(a2-3)Gal(b1-4)GlcNAc(b1-6)[Gal(b1-3)]GalNAc
# Method in brief: as §1
# [6] = biological target: Neu5Ac(a2-3)Gal(b1-4)[Fuc(a1-3)]GlcNAc(b1-3)Gal(b1-4)[Fuc(a1-3)]GlcNAc(b1-3)Gal(b1-4)[Fuc(a1-3)]GlcNAc
# Method in brief: as §1
# [7] = biological target: Neu5Ac(a2-3)[GalNAc(b1-4)]Gal(b1-4)Glc
# Method in brief: as §1
# [8] = biological target: Neu5Ac(a2-6)Gal(b1-4)GlcNAc(b1-2)Man(a1-3)[GlcNAc(b1-2)Man(a1-6)]Man(b1-4)GlcNAc(b1-4)GlcNAc
# Method in brief: as §1
# [9] = biological target: Neu5Ac(a2-6)Gal(b1-4)GlcNAc(b1-2)Man(a1-6)Man(b1-4)GlcNAc(b1-4)GlcNAc
# Method in brief: as §1
# [10] = biological target: Neu5Ac(a2-6)Gal(b1-4)GlcNAc(b1-2)Man(a1-6)[Man(a1-3)]Man(b1-4)GlcNAc(b1-4)GlcNAc
# Method in brief: as §1
# [11] = biological target: Neu5Ac(a2-6)Gal(b1-4)GlcNAc(b1-6)[Gal(b1-3)GlcNAc(b1-3)]Gal(b1-4)Glc
# Method in brief: as §1
# [12] = biological target: Neu5Ac(a2-6)GlcNAc(b1-4)GlcNAc
# Method in brief: as §1
# [13] = biological target: Neu5Ac(a2-8)Neu5Ac(a2-3)[GalNAc(b1-4)]Gal(b1-4)Glc
# Method in brief: as §1
# [14] = biological target: Neu5Ac9Ac(a2-6)Gal(b1-4)GlcNAc
# Method in brief: as §1
# [15] = biological target: Fuc(a1-2)Gal(b1-3)GalNAc(a1-3)[Fuc(a1-2)]Gal(b1-4)Glc
# Method in brief: as §1
# [16] = biological target: Fuc(a1-2)Gal(b1-3)GlcNAc(b1-2)Man(a1-3)[Fuc(a1-2)Gal(b1-3)GlcNAc(b1-2)Man(a1-6)]Man(b1-4)GlcNAc(b1-4)GlcNAc
# Method in brief: as §1
# Fuc(a1-2)Gal(b1-4)Glc6S = biological target: Fuc(a1-2)Gal(b1-4)Glc6S
# Method in brief: as §1
# [17] = biological target: Fuc(a1-2)Gal(b1-4)GlcNAc6S
# Method in brief: as §1
# [18] = biological target: Fuc(a1-2)[Gal(a1-3)]Gal(b1-3)GlcNAc
# Method in brief: as §1
# [19] = biological target: Fuc(a1-2)[Gal(a1-3)]Gal(b1-3)GlcNAc(b1-6)GalNAc
# Method in brief: as §1
# [20] = biological target: Fuc(a1-2)[Gal(a1-3)]Gal(b1-4)GlcNAc(b1-2)Man(a1-3)[Fuc(a1-2)[Gal(a1-3)]Gal(b1-4)GlcNAc(b1-2)Man(a1-6)]Man(b1-4)GlcNAc(b1-4)GlcNAc
# Method in brief: as §1
# [21] = biological target: Fuc(a1-2)[GalNAc(a1-3)]Gal
# Method in brief: as §1
# [22] = biological target: Fuc(a1-2)[GalNAc(a1-3)]Gal(b1-4)GlcNAc(b1-3)GalNAc
# Method in brief: as §1
# [23] = biological target: Gal(a1-3)Gal(b1-3)GlcNAc(b1-2)Man(a1-3)[Gal(a1-3)Gal(b1-3)GlcNAc(b1-2)Man(a1-6)]Man(b1-4)GlcNAc(b1-4)GlcNAc
# Method in brief: as §1
# [24] = biological target: Gal(a1-4)Gal(b1-4)GlcNAc(b1-3)Gal(b1-4)Glc
# Method in brief: as §1
# Gal(b1-3)GalNAc(b1-3)Gal = biological target: Gal(b1-3)GalNAc(b1-3)Gal
# Method in brief: as §1
# [25] = biological target: Gal(b1-3)GlcNAc(b1-3)Gal(b1-4)GlcNAc
# Method in brief: as §1
# [26] = biological target: Gal(b1-3)GlcNAc(b1-3)Gal(b1-4)GlcNAc(b1-2)[Gal(b1-3)GlcNAc(b1-3)Gal(b1-4)GlcNAc(b1-6)]Man(a1-6)[Gal(b1-3)GlcNAc(b1-3)Gal(b1-4)GlcNAc(b1-2)Man(a1-3)]Man(b1-4)GlcNAc(b1-4)[Fuc(a1-6)]GlcNAc
# Method in brief: as §1
# [27] = biological target: Gal(b1-3)[Fuc(a1-4)]GlcNAc(b1-3)Gal(b1-3)[Fuc(a1-4)]GlcNAc
# Method in brief: as §1
# [28] = biological target: Gal(b1-4)GlcNAc(b1-2)[Gal(b1-4)GlcNAc(b1-6)]Man(a1-6)[GlcNAc(b1-4)][Gal(b1-4)GlcNAc(b1-2)[Gal(b1-4)GlcNAc(b1-4)]Man(a1-3)]Man(b1-4)GlcNAc(b1-4)[Fuc(a1-6)]GlcNAc
# Method in brief: as §1
# [29] = biological target: Gal(b1-4)GlcNAc(b1-3)Gal(b1-4)GlcNAc(b1-3)Gal(b1-4)GlcNAc(b1-2)Man(a1-3)[Gal(b1-4)GlcNAc(b1-3)Gal(b1-4)GlcNAc(b1-3)Gal(b1-4)GlcNAc(b1-2)Man(a1-6)]Man(b1-4)GlcNAc(b1-4)GlcNAc
# Method in brief: as §1
# [30] = biological target: Gal(b1-4)GlcNAc(b1-3)Gal(b1-4)GlcNAc(b1-3)Gal(b1-4)GlcNAc(b1-3)Gal(b1-4)GlcNAc(b1-2)Man(a1-3)[Gal(b1-4)GlcNAc(b1-3)Gal(b1-4)GlcNAc(b1-3)Gal(b1-4)GlcNAc(b1-3)Gal(b1-4)GlcNAc(b1-2)Man(a1-6)]Man(b1-4)GlcNAc(b1-4)[Fuc(a1-6)]GlcNAc
# Method in brief: as §1
# [31] = biological target: Gal(b1-4)GlcNAc(b1-3)Gal(b1-4)GlcNAc(b1-3)[Gal(b1-4)GlcNAc(b1-3)Gal(b1-4)GlcNAc(b1-6)]GalNAc
# Method in brief: as §1
# [32] = biological target: Gal(b1-4)GlcNAc(b1-3)[Fuc(a1-3)GlcNAc(b1-6)]Gal(b1-4)Glc
# Method in brief: as §1
# [33] = biological target: Gal3S(b1-3)[Fuc(a1-4)]GlcNAc
# Method in brief: as §1
# Gal6P(b1-4)GlcNAc = biological target: Gal6P(b1-4)GlcNAc
# Method in brief: as §1
# [34] = biological target: GalNAc(b1-3)Gal(a1-4)Gal(b1-4)GlcNAc(b1-3)Gal(b1-4)Glc
# Method in brief: as §1
# GalNAc(b1-3)GalNAc = biological target: GalNAc(b1-3)GalNAc
# Method in brief: as §1
# [35] = biological target: GlcNAc(a1-4)Gal(b1-4)GlcNAc
# Method in brief: as §1
# [36] = biological target: GlcNAc(a1-4)Gal(b1-4)GlcNAc(b1-3)Gal(b1-4)Glc
# Method in brief: as §1
# [37] = biological target: GlcNAc(a1-4)Gal(b1-4)GlcNAc(b1-3)Gal(b1-4)GlcNAc
# Method in brief: as §1
# [38] = biological target: GlcNAc(a1-4)Gal(b1-4)GlcNAc(b1-3)Gal(b1-4)GlcNAc(b1-3)Gal(b1-4)GlcNAc
# Method in brief: as §1
# [39] = biological target: GlcNAc(b1-2)[GlcNAc(b1-6)]Man(a1-6)[GlcNAc(b1-4)][GlcNAc(b1-2)Man(a1-3)]Man(b1-4)GlcNAc(b1-4)GlcNAc
# Method in brief: as §1
# [40] = biological target: GlcNAc(b1-3)Gal(b1-4)GlcNAc(b1-3)Gal(b1-4)GlcNAc(b1-2)Man(a1-3)[GlcNAc(b1-3)Gal(b1-4)GlcNAc(b1-3)Gal(b1-4)GlcNAc(b1-2)Man(a1-6)]Man(b1-4)GlcNAc(b1-4)[Fuc(a1-6)]GlcNAc
# Method in brief: as §1
binder,measurement,setting,value
B1,glycan array binding signal (z-score),[1],0.801
same,glycan array binding signal (z-score),[2],-0.084
same,glycan array binding signal (z-score),[3],0.081
same,glycan array binding signal (z-score),Man(a1-2)Man(a1-3)Man,-0.72
same,glycan array binding signal (z-score),[4],2.37
same,glycan array binding signal (z-score),[5],-0.035
same,glycan array binding signal (z-score),[6],-1.71
same,glycan array binding signal (z-score),[7],-0.397
same,glycan array binding signal (z-score),[8],1.21
same,glycan array binding signal (z-score),[9],2.29
same,glycan array binding signal (z-score),[10],1.66
same,glycan array binding signal (z-score),[11],-0.436
same,glycan array binding signal (z-score),[12],0.29
same,glycan array binding signal (z-score),[13],1.61
same,glycan array binding signal (z-score),[14],-0.542
B2,glycan array binding signal (z-score),[15],-0.421
same,glycan array binding signal (z-score),[16],2.45
same,glycan array binding signal (z-score),Fuc(a1-2)Gal(b1-4)Glc6S,-0.234
same,glycan array binding signal (z-score),[17],-0.334
same,glycan array binding signal (z-score),[18],-0.417
same,glycan array binding signal (z-score),[19],-0.178
same,glycan array binding signal (z-score),[20],0.717
same,glycan array binding signal (z-score),[21],0.228
same,glycan array binding signal (z-score),[22],-0.656
same,glycan array binding signal (z-score),[23],0.406
same,glycan array binding signal (z-score),[24],0.039
same,glycan array binding signal (z-score),Gal(b1-3)GalNAc(b1-3)Gal,-0.263
same,glycan array binding signal (z-score),[25],-0.706
same,glycan array binding signal (z-score),[26],1.91
same,glycan array binding signal (z-score),[27],-0.509
same,glycan array binding signal (z-score),[28],-0.245
same,glycan array binding signal (z-score),[29],2.41
same,glycan array binding signal (z-score),[30],2.99
same,glycan array binding signal (z-score),[31],4.09
same,glycan array binding signal (z-score),[32],-0.272
same,glycan array binding signal (z-score),[33],-0.44
same,glycan array binding signal (z-score),Gal6P(b1-4)GlcNAc,-0.655
same,glycan array binding signal (z-score),[34],-0.055
same,glycan array binding signal (z-score),GalNAc(b1-3)GalNAc,-0.414
same,glycan array binding signal (z-score),[35],2.64
same,glycan array binding signal (z-score),[36],2.89
same,glycan array binding signal (z-score),[37],3.58
same,glycan array binding signal (z-score),[38],3.77
same,glycan array binding signal (z-score),[39],-0.56
same,glycan array binding signal (z-score),[40],2.48
